Results: the supplement of paper PMC6555819

Legend:
Assay in all cases: PBM binding z-score (relative to random genomic background probes); higher = stronger binding; sequences stand for … in GC…GCGATTGACAGCGTAGAATGAAGG
[1] = test system: PPARg:RXRa DBDmut IVT, anti-RXR (DBD mutation: RXRa K156A/R161A, NR concentration 270 nM, RXRa partner concentration 90 nM)
Method in brief: (§1)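 The probes on custom Agilent 4×180K protein-binding microarrays were double-stranded, with 34-nt variable regions bearing direct-repeat seeds, single-nucleotide variants, half-site ablations and random human genomic background sequences. Incubation lasted 1 h with ligand-free nuclear receptor dimers in PBS pH 7.4, 2% milk, 0.02% Triton X-100, 1 mM DTT, 0.2 mg/mL BSA and 0.4 mg/ml salmon testes DNA. Antibodies against each partner (one per run) detected bound dimers, and fluorescence scans were regression-normalized. Binding z-scores take the random background probes as reference.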

[2] = test system: PPARg:RXRa IVT, anti-PPARg (NR concentration 270 nM, RXRa partner concentration 90 nM)
Method in brief: as §1

[3] = test system: PPARg DBDmut:RXRa IVT, anti-PPARg (DBD mutation: PPARg1 K132A/R137A, NR concentration 270 nM, RXRa partner concentration 90 nM)
Method in brief: as §1

[4] = test system: PPARg DBDmut IVT, anti-PPARg (DBD mutation: PPARg1 K132A/R137A, NR concentration 270 nM)
Method in brief: as §1

[5] = test system: PPARg homodimer (NR concentration 180 nM)
Method in brief: as §1

[6] = test system: PXR:RXRa (NR concentration 270 nM, RXRa partner concentration 90 nM)
Method in brief: as §1

[7] = test system: PXR homodimer (NR concentration 270 nM)
Method in brief: as §1

[8] = test system: RARa:RXR (NR concentration 270 nM, RXRa partner concentration 90 nM)
Method in brief: as §1

[9] = test system: RARa homodimer (NR concentration 270 nM)
Method in brief: as §1

[10] = test system: RARb:RXRa (NR concentration 270 nM, RXRa partner concentration 90 nM)
Method in brief: as §1

[11] = test system: RARb homodimer (NR concentration 270 nM)
Method in brief: as §1

[12] = test system: RARg:RXRa (NR concentration 270 nM, RXRa partner concentration 90 nM)
Method in brief: as §1

[13] = test system: RARg homodimer (NR concentration 270 nM)
Method in brief: as §1

[14] = test system: RXRa DBDmut IVT, anti-RXR (DBD mutation: RXRa K156A/R161A, NR concentration 90 nM)
Method in brief: as §1

[15] = test system: RXRa homodimer (NR concentration 180 nM)
Method in brief: as §1

[16] = test system: THRa:RXRa (NR concentration 90 nM, RXRa partner concentration 90 nM)
Method in brief: as §1

[17] = test system: THRa homodimer (NR concentration 90 nM)
Method in brief: as §1

[18] = test system: VDR homodimer (NR concentration 270 nM)
Method in brief: as §1

Sequence	PBM binding z-score [1]	PBM binding z-score [2]	PBM binding z-score [3]	PBM binding z-score [4]	PBM binding z-score [5]	PBM binding z-score [6]	PBM binding z-score [7]	PBM binding z-score [8]	PBM binding z-score [9]	PBM binding z-score [10]	PBM binding z-score [11]	PBM binding z-score [12]	PBM binding z-score [13]	PBM binding z-score [14]	PBM binding z-score [15]	PBM binding z-score [16]	PBM binding z-score [17]	PBM binding z-score [18]
CCGACTGGGGAAGAAAGGTTACCATACCATCCGG	-0.325	0.33	-0.996	-0.95	0.579	0.747	-0.0818	1.3	0.0486	1.23	1.97	0.982	0.848	-0.897	1.49	1.09	-0.21	-0.0513
TATACAGGGTCAAGGGCCAGAGTACGAATGTCGA	2.4	4.69	2.98	1.83	3.27	3.99	0.571	4.97	1.16	4.61	3.62	5.65	5.33	2.14	6.23	3.68	1.08	2.13
ACTTACGGGTAAACGAGGTTATAGCACGCGTATA	0.828	1.16	-0.07	0.0677	0.611	1.65	0.138	2.32	0.806	0.846	1.12	0.939	0.812	0.819	1.57	3.64	0.765	1.45
AGCATGAGGTTAAGATCAGGGAAACAGAATACAT	0.0322	0.624	0.52	-0.142	0.333	1.23	0.477	2.07	0.813	2.02	0.891	2.08	1.62	0.954	2.58	2.66	0.635	0.646
CCAGATAGGTGAAAGGTAACTCAGTCTGGTACGC	5.2	4.32	0.289	-0.0951	1.74	1.02	0.111	2.13	0.659	1.31	1.04	1.53	0.944	0.181	2.46	0.97	0.0815	0.348
CAAACTAGGTCACGAAAGGTTAAAGTCGAATGAC	8.39	9.07	2.59	1.97	3.32	5.8	0.579	5.4	1.18	5.01	4.85	6.19	6.18	1.95	5.5	4.67	1.78	1.8
ATCTCTAGGTAAGACTCAGTGCAGTGAAGAACGC	1.64	0.686	0.237	0.958	0.398	0.339	0.592	0.223	0.328	-0.152	0.192	0.0414	0.117	-0.00244	0.00631	0.285	0.26	0.24
GATACAGGGTCAAGGCGAGAGTACGCGTATTGAT	2.65	3.72	2.63	0.177	3.25	3.76	0.46	4.83	1.14	4.37	3.23	5.39	4.87	2.77	5.61	3.32	1.11	2.48
CAGCCTAGGTCACGGCCAGTATAGGAGGAACGTT	3.65	4.36	0.0261	-0.166	1.71	2.34	-0.132	3.45	0.239	4.6	3.53	5.27	5.72	1.1	4.43	3.65	1.98	0.435
CGTTACGGGTCACTGACAGGTTATAGCATTTGGA	3.65	3.74	0.269	0.284	2.14	3.75	-0.254	4.61	0.338	3.93	3.43	5.78	4.8	1.74	5.12	3	0.0977	0.672
ACTGACAGGTGATGAAGGTAACTCAGGCTATCAT	0.252	0.675	0.404	-0.0306	-0.378	-0.393	-0.233	-0.039	0.284	0.224	-0.0164	0.199	0.358	-0.478	0.16	0.769	-0.122	-0.152
GCTAGCAGGCCATTTGGGTAACTCAATGACGGGC	1.07	0.155	-0.238	-1.22	-0.806	-0.696	-0.721	-0.454	-1.37	-0.258	-0.555	-0.388	-0.283	-0.499	-0.0687	-0.0773	-0.78	-0.461
TTACCAAGGTGAAAGGTCGTTGACGCACGCCTTG	2.81	4.77	0.591	0.0484	2.15	4.13	0.552	5.9	-0.179	3.21	2.87	4.52	2.25	0.212	6.19	3.34	0.822	1.41
AGTCAAAGTTCACTATGTAACGTAAGATTCAGCT	0.152	2.39	1.02	0.578	1.55	3.59	1.72	2.7	0.755	4.57	3.66	4.55	5.44	4.2	3.68	1.36	-0.244	3.86
ATCGAAAGGTCGACGAGGCGAGTATACACCGTTT	0.214	1.62	0.933	1.13	1.44	2.47	0.0107	3.26	0.0419	3.84	2.61	4.06	3.74	1.28	4.22	2.48	-0.128	0.605
ACAGACAGTTGATGAAGGTAACTCAGGCTATCAT	-0.364	-0.0113	0.732	0.538	0.771	0.245	0.258	0.287	0.632	0.225	0.387	0.00583	0.279	0.223	0.183	0.764	0.154	0.0979

Sequence	PBM binding z-score [1]	PBM binding z-score [2]	PBM binding z-score [3]	PBM binding z-score [4]	PBM binding z-score [5]	PBM binding z-score [6]	PBM binding z-score [7]	PBM binding z-score [8]	PBM binding z-score [9]	PBM binding z-score [10]	PBM binding z-score [11]	PBM binding z-score [12]	PBM binding z-score [13]	PBM binding z-score [14]	PBM binding z-score [15]	PBM binding z-score [16]	PBM binding z-score [17]	PBM binding z-score [18]
GCTTGAAGATCAAGGTTAAGAAAGACTAAGCTAA	-0.184	-0.042	0.0638	-0.723	-0.0355	0.112	-0.655	0.675	-0.598	0.778	0.0789	0.319	0.181	-0.437	0.877	1.02	-0.36	-0.116
CCTACTGGGGCAAAAAGGTCATTGATGCCGATAA	4.52	5.48	0.778	1.73	5.37	5.17	5.54	5.35	2.82	4.08	4.23	4.99	4.5	0.866	4.63	2.9	0.176	3.13
GGAACGAGGGCAGTCGAGTTGATAGCATGGCGAT	2.24	1.29	-0.319	-0.59	-0.872	1.83	-0.252	-0.0532	-0.989	1.77	0.327	0.643	1.18	1.1	0.35	1.52	-0.895	1.02
CCAGACAGGTGAAAGGCAACTCAGTCTGGTACGC	0.767	1.08	0.0608	-0.556	0.466	-0.0216	-0.296	0.0824	0.0834	0.639	0.304	0.225	0.332	-0.268	0.712	0.000923	-0.701	0.202
AGAATGAGGTTACCAAAGACCAGGGAAACGCTTG	3.86	3.33	0.85	0.62	0.291	1.22	-0.349	2.06	-0.134	2.11	0.685	2.01	1.51	1.02	2.79	2.87	0.659	0.4
TAGCCTAGGTCATTGGGCCAGTCTAGTACGCATC	2.31	3.52	-0.286	-0.617	1.58	1.19	-0.0454	1.82	-0.767	3.53	2.48	3.76	3.79	1.52	2.52	2.67	0.501	0.896
ATCTCTAGGTAAAGATGGTTCAGTGAATGCAAAT	1.87	1.65	0.333	0.863	0.000234	0.269	0.428	0.492	0.88	-0.00416	-0.0603	0.324	0.292	-0.0269	0.0778	0.592	0.0966	0.095
GCTTACGGGTCAAAGGTTATACCATGAATAGAAT	4.59	6.16	1.82	1.93	2.73	6.11	0.691	8.2	0.701	4.64	3.74	6.93	4.71	2.59	9.41	4.17	0.206	1.77
ACAGACAGGTGAGTGAAGATAACTCAGCTGGACG	0.148	0.126	0.243	0.332	-0.119	-0.523	-0.597	-0.226	0.147	0.137	-0.405	0.185	0.475	-0.658	0.111	-0.344	-0.684	-0.624
CCTACTTGGCCAAAAAGGTCATTGATGCCGATAA	1.07	1.98	0.866	0.465	4.5	4.93	2.68	5.78	3.1	3.99	4.05	4.68	4.19	1.55	5.15	3.18	1.06	3.04
TCATATAGGTAAATGCTAGATGAAAGTCCGATCT	3.61	1.84	0.931	1.42	-0.0567	0.422	0.0659	0.328	0.951	0.201	-0.248	0.314	0.454	1.15	0.617	-0.0472	-0.457	0.317
GTACCAAGGTGGATAGGTCGTTGATGAGTAGGCG	-0.637	-0.0801	-1.52	-1.37	0.672	-0.207	0.137	-0.144	0.114	0.368	0.625	0.328	0.275	-0.726	0.461	-0.0275	-0.612	-0.371
CCTACTGGTCCATCAGGTCATTGATATCAACGTT	0.344	1.32	0.234	0.596	1.48	1.99	1.32	2.05	0.854	1.87	2.5	1.6	1.47	1.04	1.28	3.41	3.29	2.02
ATCTCTAGGTAAAGATAGTTCAGTCAATGCAAAT	2.07	1.73	0.964	1	0.843	1.05	0.38	0.522	0.556	0.692	0.999	0.494	0.808	0.26	0.151	0.889	-0.0396	0.66
CAGCCTAGGTCAGGGCCACTATAGGAGGAACGTT	1.2	1.84	-0.722	-1.19	0.834	0.356	-0.684	0.936	-0.384	3.44	2.67	3.08	3.7	0.123	1.84	2.19	0.516	-0.129
